According to PubChem BioAssay (NCI):
About 79,000 compounds went through this panel and 15% of them were active in at least one assay; those are over-represented in the sample as a whole. Active and inactive are the calls of the source. No stated cut-off is given here; in the data, active means growth inhibition above about 70%; inactive means the rest.

Key:
[1] = NCI Yeast Anticancer Drug Screen. Data for the rad52 strain (AID 147);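 further: 0% = growth of vehicle-treated control cultures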; settings: S. cerevisiae rad52 mutant growth inhibition, hits give high values
Outline: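 DNA repair-defective yeast; compound exposure; growth scored against vehicle controls.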

[2] = NCI Yeast Anticancer Drug Screen. Data for the mgt1 strain (AID 153); settings: S. cerevisiae mgt1 mutant growth inhibition, hits give high values
Outline: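 Growth inhibition relative to vehicle controls was scored for the mgt1 yeast strain after compound exposure.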

[3] = NCI Yeast Anticancer Drug Screen. Data for the rad50 strain (AID 155);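 further: 0% = growth of vehicle-only cultures of the same strain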; settings: S. cerevisiae rad50 strain growth inhibition, hits give high values
Outline: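 Genetically altered yeast (DNA repair pathway); compound treatment; growth inhibition vs vehicle ctrl.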

[4] = NCI Yeast Anticancer Drug Screen. Data for the mec2-1 strain (AID 157); settings: S. cerevisiae mec2-1 strain, hits give high values
Outline: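 Growth inhibition is read against vehicle-treated controls after compound exposure of the mec2-1 yeast strain, which is defective in DNA damage repair or cell cycle control.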

[5] = NCI Yeast Anticancer Drug Screen. Data for the rad14 strain (AID 159);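 further: 0% = growth of vehicle-treated control cultures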; settings: S. cerevisiae rad14 strain growth inhibition, hits give high values
Outline: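 Test compounds were applied to a repair-deficient yeast strain. Its growth was then compared with that of cultures given vehicle alone, and inhibition was expressed relative to those controls.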

[6] = NCI Yeast Anticancer Drug Screen. Data for the CLN2oe strain (AID 163);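 further: 0% = growth of vehicle-only control cultures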; settings: S. cerevisiae CLN2oe strain, hits give high values
Outline: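 Compound-treated yeast; growth vs vehicle ctrl = % inhibition. Genetically altered strain (cell-cycle control).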

[7] = NCI Yeast Anticancer Drug Screen. Data for the cln2 rad14 strain (AID 165);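 further: 0% = growth equal to vehicle treated cultures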; settings: S. cerevisiae cln2 rad14 strain, hits give high values
Outline: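 Growth inhibition, relative to vehicle-treated controls, is the read-out. The test organism is a yeast strain with defined genetic alterations, cln2 rad14.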

[8] = NCI Yeast Anticancer Drug Screen. Data for the bub3 strain (AID 167); settings: S. cerevisiae bub3 mutant strain, hits give high values
Outline: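 Yeast carrying a defined mutation is treated with each compound, and growth is compared with that of vehicle-exposed cells to give inhibition.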

[9] = NCI Yeast Anticancer Drug Screen. Data for the mlh1 strain (AID 171);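 further: 0% = growth of vehicle-treated control cultures of the same strain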; settings: S. cerevisiae mlh1 strain growth inhibition, hits give high values
Outline: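 Compounds are applied to a genetically altered yeast strain, and its growth is compared with that of vehicle-treated cultures to give percent inhibition.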

[10] = NCI Yeast Anticancer Drug Screen. Data for the sgs1 strain (AID 173);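 further: 0% = growth of vehicle-only control cultures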; settings: S. cerevisiae sgs1 mutant, hits give high values
Outline: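 Compounds applied to genetically altered yeast; growth compared with vehicle-treated cultures to give % inhibition.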

[11] = NCI Yeast Anticancer Drug Screen. Data for the mlh1 rad18 strain (AID 175); settings: S. cerevisiae mlh1 rad18 strain growth inhibition, hits give high values
Outline: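 Cells of a genetically altered yeast strain, deficient in DNA damage repair, were treated with compound. Their growth was then compared with that of vehicle-treated cultures to give inhibition.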

[12] = NCI Yeast Anticancer Drug Screen. Data for the rad18 strain (AID 177); settings: S. cerevisiae rad18 mutant growth inhibition, hits give high values
Outline: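 Compounds are applied to a repair-deficient yeast strain, and growth is compared with that of vehicle-treated cultures to give percent inhibition.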

[13] = NCI Yeast Anticancer Drug Screen. Data for the wt1 strain (AID 149);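 further: 0% = growth of vehicle-treated wt1 cultures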; settings: S. cerevisiae wt1 strain (SPY 50644) growth inhibition, hits give high values
Outline: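 wt1 yeast, compound-treated; % growth inhibition vs vehicle control.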

[14] = NCI Yeast Anticancer Drug Screen. Data for the rad50EPP+ strain (AID 151);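 further: 0% = growth of vehicle-treated control cultures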; settings: S. cerevisiae rad50 mutant strain, hits give high values
Outline: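 rad50EPP+ yeast treated with test compounds. Readout: growth vs vehicle control.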

[15] = NCI Yeast Anticancer Drug Screen. Data for the sgs1 mgt1 strain (AID 161);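 further: 0% = growth of cultures given vehicle only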; settings: S. cerevisiae sgs1 mgt1 strain, hits give high values
Outline: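 Percent growth inhibition was derived by comparing compound-exposed mutant yeast with vehicle-exposed cultures. The strain carries alterations in DNA damage repair.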

[16] = NCI Yeast Anticancer Drug Screen. Data for the wt2 strain (AID 169);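 further: 0% = growth of vehicle-treated yeast cultures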; settings: S. cerevisiae wt2 strain growth inhibition, hits give high values
Outline: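 Compound exposure of yeast; growth compared with vehicle controls; inhibition reported.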

[17] = at 5.0 µM (retest, dose inferred, filed as 0.5)
[18] = at 50.0 µM (retest, dose inferred, filed as 5.0)

Measured: growth inhibition

O=C1C=C(Cl)C(=O)C(c2ccc(Cl)cc2)=C1
active: [1]; at 33.0 µM 98% | [1]; at 100.0 µM 96% | [2]; at 11.0 µM 82% | [2]; at 33.0 µM 98% | [2]; at 100.0 µM 97% | [3]; at 33.0 µM 97% | [3]; [18] 97% | [3]; at 50.0 µM 91.5% | [3]; at 100.0 µM 97% | [4]; at 33.0 µM 98% | [4]; [18] 99% | [4]; at 50.0 µM 92.5% | [4]; at 100.0 µM 97% | [5]; at 33.0 µM 95% | [5]; at 100.0 µM 96% | [6]; at 33.0 µM 98% | [6]; at 100.0 µM 96% | [7]; [18] 98% | [7]; at 50.0 µM 90.8% | [8]; at 33.0 µM 98% | [8]; [18] 98% | [8]; at 50.0 µM 91.8% | [8]; at 100.0 µM 94% | [9]; at 11.0 µM 84% | [9]; at 33.0 µM 97% | [9]; at 100.0 µM 96% | [10]; at 33.0 µM 98% | [10]; at 100.0 µM 96% | [11]; [18] 97% | [11]; at 50.0 µM 91.6% | [12]; at 33.0 µM 96% | [12]; at 100.0 µM 97%
inactive: [1]; at 1.2 µM -33% | [1]; at 3.7 µM -7% | [1]; at 11.0 µM 11% | [2]; at 1.2 µM 2% | [2]; at 3.7 µM 39% | [3]; at 1.2 µM -4% | [3]; at 3.7 µM -1% | [3]; [17] 21% | [3]; at 11.0 µM 44% | [4]; at 1.2 µM 0% | [4]; at 3.7 µM 34% | [4]; [17] 21% | [4]; at 11.0 µM 67% | [5]; at 1.2 µM 11% | [5]; at 3.7 µM 23% | [5]; at 11.0 µM 42% | [6]; at 1.2 µM 31% | [6]; at 3.7 µM 32% | [6]; at 11.0 µM 69% | [7]; [17] 24% | [8]; at 1.2 µM 5% | [8]; at 3.7 µM 20% | [8]; [17] 6% | [8]; at 11.0 µM 62% | [9]; at 1.2 µM 34% | [9]; at 3.7 µM 61% | [10]; at 1.2 µM 18% | [10]; at 3.7 µM 37% | [10]; at 11.0 µM 66% | [11]; [17] 39% | [12]; at 1.2 µM 16% | [12]; at 3.7 µM -4% | [12]; at 11.0 µM 53%

COC(=O)CCC(NC(=S)N/N=C(\C)c1ccccn1)C(=O)OC (stereo unspecified)
inactive: [13]; at 1.2 µM -10% | [13]; at 3.7 µM -22% | [13]; at 11.0 µM 2% | [13]; at 33.0 µM 47% | [14]; at 1.2 µM 6% | [14]; at 3.7 µM -5% | [14]; at 11.0 µM 2% | [14]; at 33.0 µM 18% | [14]; at 100.0 µM 34% | [2]; at 1.2 µM 14% | [2]; at 3.7 µM 6% | [2]; at 11.0 µM 28% | [2]; at 33.0 µM 64% | [3]; at 1.2 µM 8% | [3]; at 3.7 µM 3% | [3]; [17] 34% | [3]; at 11.0 µM 26% | [4]; at 1.2 µM -11% | [4]; at 3.7 µM -7% | [4]; [17] 9% | [4]; at 11.0 µM 12% | [4]; at 33.0 µM 57% | [5]; at 1.2 µM 2% | [5]; at 3.7 µM -3% | [5]; at 11.0 µM 21% | [5]; at 33.0 µM 69% | [15]; [17] 7% | [6]; at 1.2 µM 7% | [6]; at 3.7 µM 2% | [6]; at 11.0 µM 18% | [6]; at 33.0 µM 62% | [7]; [17] -5% | [8]; at 1.2 µM 24% | [8]; at 3.7 µM 28% | [8]; [17] 22% | [8]; at 11.0 µM 32% | [16]; at 1.2 µM -37% | [16]; at 3.7 µM -29% | [16]; at 11.0 µM -3% | [16]; at 33.0 µM 51% | [9]; at 1.2 µM 20% | [9]; at 3.7 µM 2% | [9]; at 11.0 µM 23% | [9]; at 33.0 µM 62% | [10]; at 1.2 µM -14% | [10]; at 3.7 µM -15% | [10]; at 11.0 µM 20% | [10]; at 33.0 µM 67% | [11]; [17] -13% | [12]; at 1.2 µM -16% | [12]; at 3.7 µM -27% | [12]; at 11.0 µM 10%
active: [13]; at 100.0 µM 85% | [2]; at 100.0 µM 91% | [3]; at 33.0 µM 72% | [3]; [18] 79% | [3]; at 50.0 µM 77.5% | [3]; at 100.0 µM 93% | [4]; [18] 78% | [4]; at 50.0 µM 77.5% | [4]; at 100.0 µM 90% | [5]; at 100.0 µM 92% | [15]; [18] 80% | [15]; at 50.0 µM 82.8% | [6]; at 100.0 µM 88% | [7]; [18] 82% | [7]; at 50.0 µM 83% | [8]; at 33.0 µM 77% | [8]; [18] 84% | [8]; at 50.0 µM 81.3% | [8]; at 100.0 µM 93% | [16]; at 100.0 µM 87% | [9]; at 100.0 µM 92% | [10]; at 100.0 µM 92% | [11]; [18] 79% | [11]; at 50.0 µM 75.5% | [12]; at 33.0 µM 70% | [12]; at 100.0 µM 91%

CCN(CC)CCNc1ccc2ncn3c4cc(OC)c(OC)c(=O)c4c(O)c1c23
inactive: [1]; at 1.2 µM 15% | [1]; at 3.7 µM 14% | [1]; at 11.0 µM 40% | [1]; at 33.0 µM 36% | [1]; at 100.0 µM 59% | [14]; at 1.2 µM 1% | [14]; at 3.7 µM 3% | [14]; at 11.0 µM 11% | [14]; at 33.0 µM 20% | [14]; at 100.0 µM 26% | [2]; at 1.2 µM 1% | [2]; at 3.7 µM 2% | [2]; at 11.0 µM 3% | [2]; at 33.0 µM 4% | [2]; at 100.0 µM 7% | [3]; at 1.2 µM 5% | [3]; at 3.7 µM 15% | [3]; [17] 2% | [3]; at 11.0 µM 30% | [3]; at 33.0 µM 46% | [3]; [18] -3% | [3]; at 50.0 µM 65.5% | [3]; at 100.0 µM 66% | [4]; at 1.2 µM -2% | [4]; at 3.7 µM -1% | [4]; [17] -3% | [4]; at 11.0 µM 0% | [4]; at 33.0 µM 8% | [4]; [18] -12% | [4]; at 50.0 µM 23.5% | [4]; at 100.0 µM 11% | [5]; at 1.2 µM -1% | [5]; at 3.7 µM 0% | [5]; at 11.0 µM 5% | [5]; at 33.0 µM 4% | [5]; at 100.0 µM 8% | [15]; [17] 10% | [15]; [18] 17% | [15]; at 50.0 µM 12.8% | [7]; [17] -5% | [7]; [18] 48% | [7]; at 50.0 µM 26.4% | [8]; at 1.2 µM -1% | [8]; at 3.7 µM -3% | [8]; [17] 11% | [8]; at 11.0 µM 0% | [8]; at 33.0 µM -2% | [8]; [18] 16% | [8]; at 50.0 µM 11.8% | [8]; at 100.0 µM 4% | [16]; at 1.2 µM -3% | [16]; at 3.7 µM 0% | [16]; at 11.0 µM 1% | [16]; at 33.0 µM 1% | [16]; at 100.0 µM 2% | [9]; at 1.2 µM -1% | [9]; at 3.7 µM 0% | [9]; at 11.0 µM 1% | [9]; at 33.0 µM 3% | [9]; at 100.0 µM 7% | [10]; at 1.2 µM 0% | [10]; at 3.7 µM 5% | [10]; at 11.0 µM 3% | [10]; at 33.0 µM 4% | [10]; at 100.0 µM 5% | [11]; [17] 38% | [11]; [18] -10% | [11]; at 50.0 µM 20.3% | [12]; at 1.2 µM -4% | [12]; at 3.7 µM -1% | [12]; at 11.0 µM 5% | [12]; at 33.0 µM -7% | [12]; at 100.0 µM 1%
